PKM2 activator: increases activity of human pyruvate kinase M2. P14618. purified PKM2, Kinase-Glo ATP luminescence, activation; response scale: 0% is enzyme alone, no compound. Potency, µM (doses to about 57.5 µM), actives largely listed as activators. 260,000 tested, 0.34% active. AID 1631; also: nearly all actives have a fitted effect of over 55% in size
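Purified hPK-M2 (>95% pure) converted ADP (0.1 mM final) to ATP with 0.5 mM PEP in 50 mM imidazole pH7.2, KCl, MgCl2, Tween 20, BSA; 1 h at room temperature. ATP detected by Kinase-Glo luminescence.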
RORgamma inh: blocks mouse ROR gamma transcriptional activity | P51450 | Drosophila S2 Gal4-RORgamma UAS-luciferase reporter, 20 h | Potency, µM (doses to about 53.6 µM), hits mostly inhibitors | 310,000 tested, 5.4% active | AID 2551; also: nearly all actives have a fitted effect of over 60% in size
Target sequence (P51450 whole entry, looked up, the tested form may be a part): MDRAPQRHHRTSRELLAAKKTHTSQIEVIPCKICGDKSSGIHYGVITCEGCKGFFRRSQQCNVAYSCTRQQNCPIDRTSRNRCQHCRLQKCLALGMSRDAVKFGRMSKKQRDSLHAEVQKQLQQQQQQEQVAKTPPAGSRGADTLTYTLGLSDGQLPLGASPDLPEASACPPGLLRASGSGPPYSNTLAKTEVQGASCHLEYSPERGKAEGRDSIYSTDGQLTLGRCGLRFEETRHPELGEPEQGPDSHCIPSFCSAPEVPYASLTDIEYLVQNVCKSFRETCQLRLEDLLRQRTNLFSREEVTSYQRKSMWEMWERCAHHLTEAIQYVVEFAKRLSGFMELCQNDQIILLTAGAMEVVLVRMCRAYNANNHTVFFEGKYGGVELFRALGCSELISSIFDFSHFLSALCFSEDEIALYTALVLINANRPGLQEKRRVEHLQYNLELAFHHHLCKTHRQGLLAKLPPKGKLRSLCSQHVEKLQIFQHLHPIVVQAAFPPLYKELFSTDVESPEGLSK
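ROR gamma transcriptional activity was tracked as Gal4-UAS luciferase output in stably transfected Drosophila Schneider cells, with compound added 1 hr before 700 uM copper sulfate induction and a 20 hr ambient-temperature incubation.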
Six1-Eya2 inh: inhibitors of human Six1/Eya2 interaction; activity change, % (test concentration not listed); AID 651725; AlphaScreen GST-Six1/His-Eya2 binding, biochemical; stronger effect = lower value; Q15475+O00167; 360,000 tested, 0.56% active; in the data active = activity change below about -65%; inconclusive = mostly about -30% to -63%
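GST-Six1 + His-Eya2 (5X stock: 250/500 nM); Tris pH 8.0, 300 mM NaCl, 0.05% BSA, 0.02% Tween 20; GSH donor/Ni acceptor beads; 1 h 37 °C dark; AlphaScreen readout.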
CtBP-E1A inh: blocks the CtBP interaction with E1A | AlphaScreen GST-E1A/His-CtBP binding, 1536-well; stronger effect = lower value | activity change, % (no concentration beside the values) | 340,000 tested, 0.49% active; in the data active = activity change below about -65%; inconclusive = mostly about -30% to -63%
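Protein mix (5X: 125 nM each GST-E1A, His-CtBP) was incubated with pinned compound 2 h at 37 deg C in dark, in 50 mM Tris pH 8.0 buffer with 300 mM NaCl. Glutathione donor and nickel acceptor beads followed; AlphaScreen signal read after 1 h.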
VP16 counter: Gal4-VP16 reporter inhibition counter-screen; Drosophila S2 Gal4-VP16 UAS-luciferase, luminescence, 20 h; Potency, µM (highest dose often 53.6 µM), hits mostly inhibitors; 310,000 tested, 3.5% active; AID 2546;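 also: Gal4-VP16 expression switched on by copper sulfate through the metallothionein promoter; nearly all actives have a fitted effect of over 50% in size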
Numbers stand for hits; – = inactive; ? = inconclusive; · = no result given; [ ] = remark or other dose. This is a sample that favours compounds with a hit; in the whole collection about 5.6% have one here. Unless noted, calls follow the shape of the dose curve; as a rule, active = well fitted curve in the direction sought with a large enough effect; inconclusive = small, poorly fitted or top-dose-only effect, or another doubt; inactive = no such curve, though single readings can be large; an effect the other way counts as inactive or inconclusive.

SMILES | PKM2 activator | RORgamma inh | Six1-Eya2 inh | CtBP-E1A inh | VP16 counter
CCCCc1c(C)nn(-c2nnc3c4ccccc4n(C)c3n2)c1C | – | 0.79µM | – | – | 7.1µM
Cc1ccc2nc(-c3ccc(NC(=S)NC(=O)C(C)C)cc3)sc2c1 | – | 1.1µM | – | – | 2.8µM
Cc1ccc(N=Cc2cccc(O)c2O)c(C)c1 | 12.6µM | 10µM | · | · | ?
CCOC(=O)c1ccc(NC(=S)Nc2ccccc2)cc1 | – | ? | – | – | –
CC1(C)CCC(C)(C)NC(=S)N1 | – | 8.9µM | – | – | ?
CCOC(=O)CN(Cc1ccccc1)C(=O)OC(C)(C)C | – | – | · | · | –
CCC/C=C1/CCCOC(C(=O)NCCOC)(C(F)(F)F)C1 (stereo not drawn) | · | – | · | · | –
CC(C)Cc1nnc(NC(=O)CCC(=O)NCCc2ccc(Cl)cc2)s1 | · | – | – | · | –
COc1ccc(C(=O)Nc2cc(C)nn2-c2nc3ccccc3[nH]2)c(OC)c1 | – | 2.2µM | – | – | 4µM
CC(Sc1nn(-c2ccccc2)c(=S)s1)C(=O)NCC1CCCO1 (stereo not drawn) | · | · | – | · | ·
C[C@@H](C(=O)NCc1ccc(S(C)(=O)=O)cc1)[C@H]1C[C@]1(C)[C@H](NC(=O)OCc1ccccc1)c1ccccc1 | – | 8.9µM | – | – | –
c1ccc(NCc2nc3ccccc3n2CCOc2ccccc2)cc1 | – | 12.6µM | – | – | ?
COc1ccc(C(=O)NC2=NCCS2)cc1S(=O)(=O)N1CCCCC1C (stereo not drawn) | – | 14µM | – | · | –
CCCCc1ccc(NC(=S)NN2CCOCC2)cc1 | – | – | – | – | –
O=C(COC(=O)CNC(=O)c1cccc(OC(F)F)c1)NNC(=O)c1ccccc1 | · | · | – | – | ·
Cc1cc(-c2ccccc2)c2ccc(NC(=O)C(C)(C)C)nc2n1 | – | 11.2µM | – | · | ?
N#CCCn1cc(/C=N/O)c(-c2ccccc2)n1 | – | – | – | – | –
N#CC1=C(N)N2C(=C(C#N)C1c1ccccc1)Sc1ccccc12 (stereo not drawn) | – | – | · | · | –
CCOC(=O)c1sc(NC(=O)c2cccc(S(=O)(=O)N3CCc4ccccc43)c2)c(C#N)c1C | – | ? | – | – | 5.62µM
c1ccc(Nc2ccccn2)nc1 | – | – | – | ? | –
O=C(O)c1ccc(NC(=S)NCc2ccccc2)cc1 | – | – | – | – | –
O=C(O)c1ccc(N2CCCS2(=O)=O)cc1 | – | – | – | – | –
COc1cc(/C=C(\C#N)C(=O)NC2CCCCC2)ccc1OCc1ccc(C(=O)O)cc1 | – | 13µM | ? | -93 | ?
Cc1cccc(Cn2cc3c(=O)n(Cc4cccc(F)c4)nc-3c3ccccc32)c1 | · | – | – | – | –
O=C(CC(Sc1ccc(Br)cc1)C(=O)O)c1ccc(Br)cc1 (stereo not drawn) | · | 14µM | · | · | ?
SMILES | PKM2 activator | RORgamma inh | Six1-Eya2 inh | CtBP-E1A inh | VP16 counter
Cc1ccc(C)c(Oc2ncnc(N)c2[N+](=O)[O-])c1 | – | – | – | – | –
O=Nc1c2cc(-c3ccccc3)[nH]nc-2c2ccccc12 | – | – | – | · | –
S=C(NCCc1ccccc1)N/N=C/c1ccccc1Cl | – | 11.2µM | – | – | ?
Cc1nnc(N/N=C/c2cc([N+](=O)[O-])c(N3CCC(C)CC3)cc2N2CCC(C)CC2)n1N | – | 16µM | ? | ? | ?
Cc1ccc(-c2nc(CS(=O)CC(=O)NCc3ccc(F)cc3)c(C)o2)cc1 (stereo not drawn) | · | 11µM | – | · | –
Cc1cc(NC(=O)C2CCCC2)n(-c2nc3ccccc3[nH]2)n1 | – | 0.63µM | – | – | 1.4µM
CCC(C)(C)C1CCc2nc3ccccc3c(C(=O)OC(C)C(=O)Nc3c(C)n(C)n(-c4ccccc4)c3=O)c2C1 (stereo not drawn) | – | – | – | – | –
N#CCCSc1ccccc1NC(=O)c1ccc(S(=O)(=O)N2CCCC2)cc1 | 20µM | – | · | · | –
CCCC1(CCC)NC(=O)N(CC(=O)Nc2ccc3c(c2)OCCO3)C1=O | · | · | – | – | ·
Cc1cccc(OCC(=O)NCC(=O)N/N=C/c2c(C)[nH]c3ccccc23)c1 | – | – | – | – | –
CCc1nnc(NC(=O)c2cccc(S(=O)(=O)N3CCN(c4ccccc4)CC3)c2)s1 | ? | 12.6µM | – | – | ?
COc1ccccc1C(=O)NCCC(=O)Nc1cccnc1 | – | – | – | – | –
Cc1ccc2nc(C(O)C(O)c3nc4ccc(C)cc4[nH]3)[nH]c2c1 (stereo not drawn) | – | 7.08µM | – | – | 7.94µM
O=C(Nc1nc2c(s1)CCCC2)c1cccc(S(=O)(=O)N2CCCc3ccccc32)c1 | – | 3.16µM | – | – | 12.6µM
N#Cc1ccccc1NC(=O)COC(=O)/C=C/c1ccc(S(=O)(=O)N2CCOCC2)cc1 | · | · | – | – | ·
Cc1cc(NC(=O)CSc2nc(C(C)(C)C)nc3ccccc23)no1 | – | – | – | – | –
CCC1CCCCN1c1cc(C)nc2cc(-c3cccc(C)c3)nn12 (stereo not drawn) | – | 10µM | – | – | –
CCOC(=O)c1c(S(=O)(=O)NCC(=O)Nc2cccc(C)c2)c(C)n(C)c1C | · | – | – | – | –
CCOC(=O)C1=C(C)N(C)C(=S)NC1c1cc(OC)ccc1OC (stereo not drawn) | – | 14µM | – | · | ?
CCn1nnc(NC(=S)NC(=O)c2ccc(-c3cccc(Cl)c3)o2)n1 | – | 0.28µM | ? | ? | 2.8µM
CCc1cccc(NC(=S)N(CCN(C)C)C(C)c2ccncc2)c1 (stereo not drawn) | – | 14.1µM | – | · | –
O=C(Nc1ccccn1)C(=O)Nc1ccccn1 | – | 10µM | – | – | 12.6µM
CCN(CC)C(=O)c1[nH]cnc1C(=O)N[C@@H](C)C(=O)OCc1ccccc1 | – | – | – | – | –
CC(=O)NC(c1ccc(Cl)cc1Cl)c1ccc2cccnc2c1O (stereo not drawn) | – | 2µM | -90 | -88 | 1.8µM
O=C(c1ccc(=O)[nH]c1)N(c1ccccc1)C(CCc1ccccc1)c1nc2ccccc2[nH]1 (stereo not drawn) | · | · | – | – | ·
SMILES | PKM2 activator | RORgamma inh | Six1-Eya2 inh | CtBP-E1A inh | VP16 counter
COCc1ccc(C(=O)NC2CCCc3c2cnn3-c2ccc(C)c(C)c2)o1 (stereo not drawn) | – | ? | – | – | 11.2µM
COc1cccc(COc2cc3ccccc3nc2C)c1 | – | – | – | – | 5µM
O=C(/C=C/c1ccc([N+](=O)[O-])s1)N1CCCCC1 | – | 11µM | – | – | ?
CC1CC(C)(C)NC(=S)N1CCCC(=O)Nc1ccccc1F (stereo not drawn) | · | 17.8µM | – | – | –
COc1ccccc1CN(C)C(=O)c1cccc(S(=O)(=O)N2CCCc3ccccc32)c1 | · | · | – | – | ·
CCCc1ccc(OC(=O)c2ccc(O)cc2Cl)cc1 | – | 0.891µM | – | – | 3.98µM
Cn1c(=O)c2c(nc(N/N=C/c3ccncc3)n2Cc2ccccc2)n(C)c1=O | – | – | – | – | –
Cc1cc(C)n(Cc2cccc(C(=O)N/N=C/c3cccnc3)c2)n1 | – | · | – | – | ·
CCOc1ccc(C2C(C(=O)c3ccc(C)o3)=C(O)C(=O)N2c2nc(C)c(C(=O)OC)s2)cc1 (stereo not drawn) | – | 1.1µM | – | · | –

From PubChem
